# Targets with the largest changes are over-represented here; the source holds about 21,000 in all.
# Compound: CC1Cc2ccccc2N1C(=O)C1CCCN(C1)C(=O)CCl (mixture of isomers) [TRIM25 ligand 11 (diastereomer mixture)]
# Test: probe-labelled cysteine peptide fold change vs DMSO (competition) (log2 fold change); higher = less target engagement (more negative = stronger competition)
# Conditions: THP-1, incubation time: 4 h
# 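Also: competitive chemoproteomic profiling in live THP-1 cells with an iodoacetamide desthiobiotin (IA-DTB) probe, comparing probe-labelled peptide intensities in compound-treated cells against DMSO-treated controls.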
# Chain of UniProt P48506 (P48506 whole entry, looked up): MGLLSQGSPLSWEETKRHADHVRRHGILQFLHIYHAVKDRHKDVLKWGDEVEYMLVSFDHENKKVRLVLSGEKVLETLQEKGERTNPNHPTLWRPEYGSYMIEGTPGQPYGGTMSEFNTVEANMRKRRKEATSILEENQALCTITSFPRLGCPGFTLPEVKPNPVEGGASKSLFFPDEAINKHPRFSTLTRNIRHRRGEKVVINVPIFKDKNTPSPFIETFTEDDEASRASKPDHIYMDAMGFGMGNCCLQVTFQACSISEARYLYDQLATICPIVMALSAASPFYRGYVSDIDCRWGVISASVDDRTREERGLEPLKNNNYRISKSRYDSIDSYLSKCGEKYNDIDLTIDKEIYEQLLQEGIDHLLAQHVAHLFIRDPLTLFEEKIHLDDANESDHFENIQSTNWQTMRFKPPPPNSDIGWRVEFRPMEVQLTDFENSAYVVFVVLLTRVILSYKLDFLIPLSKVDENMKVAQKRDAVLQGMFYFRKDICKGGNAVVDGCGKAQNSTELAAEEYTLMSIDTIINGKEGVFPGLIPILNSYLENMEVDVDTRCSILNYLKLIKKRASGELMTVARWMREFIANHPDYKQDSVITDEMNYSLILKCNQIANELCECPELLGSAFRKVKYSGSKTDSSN
# Chain of UniProt P22102 (P22102 whole entry, looked up): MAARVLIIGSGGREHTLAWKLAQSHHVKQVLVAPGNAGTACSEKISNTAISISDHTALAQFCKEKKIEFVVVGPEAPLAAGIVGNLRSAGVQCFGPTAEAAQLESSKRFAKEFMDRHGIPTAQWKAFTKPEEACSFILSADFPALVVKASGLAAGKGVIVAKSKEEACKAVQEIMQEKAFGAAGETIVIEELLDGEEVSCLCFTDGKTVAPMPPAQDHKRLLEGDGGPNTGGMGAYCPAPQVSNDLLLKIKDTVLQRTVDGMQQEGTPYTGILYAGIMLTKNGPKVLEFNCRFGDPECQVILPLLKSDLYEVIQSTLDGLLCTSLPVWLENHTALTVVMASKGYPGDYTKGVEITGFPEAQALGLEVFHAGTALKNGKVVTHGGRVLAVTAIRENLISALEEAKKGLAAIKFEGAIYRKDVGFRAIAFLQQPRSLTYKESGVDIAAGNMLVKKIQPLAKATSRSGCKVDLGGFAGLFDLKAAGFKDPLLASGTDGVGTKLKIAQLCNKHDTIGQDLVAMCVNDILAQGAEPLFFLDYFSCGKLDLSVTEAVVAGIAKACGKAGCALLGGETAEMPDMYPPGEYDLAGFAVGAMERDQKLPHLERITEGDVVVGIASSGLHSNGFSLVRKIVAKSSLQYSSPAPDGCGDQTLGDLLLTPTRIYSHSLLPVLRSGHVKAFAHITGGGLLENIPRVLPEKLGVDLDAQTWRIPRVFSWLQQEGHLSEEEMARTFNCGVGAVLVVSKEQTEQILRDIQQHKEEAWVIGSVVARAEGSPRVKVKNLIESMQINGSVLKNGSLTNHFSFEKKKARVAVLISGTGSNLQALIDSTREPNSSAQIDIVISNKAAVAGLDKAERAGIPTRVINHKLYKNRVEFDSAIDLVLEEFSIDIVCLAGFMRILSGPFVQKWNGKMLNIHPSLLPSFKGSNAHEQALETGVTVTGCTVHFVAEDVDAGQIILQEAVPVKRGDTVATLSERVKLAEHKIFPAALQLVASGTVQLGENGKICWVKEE
# Chain of UniProt P52272 (P52272 whole entry, looked up): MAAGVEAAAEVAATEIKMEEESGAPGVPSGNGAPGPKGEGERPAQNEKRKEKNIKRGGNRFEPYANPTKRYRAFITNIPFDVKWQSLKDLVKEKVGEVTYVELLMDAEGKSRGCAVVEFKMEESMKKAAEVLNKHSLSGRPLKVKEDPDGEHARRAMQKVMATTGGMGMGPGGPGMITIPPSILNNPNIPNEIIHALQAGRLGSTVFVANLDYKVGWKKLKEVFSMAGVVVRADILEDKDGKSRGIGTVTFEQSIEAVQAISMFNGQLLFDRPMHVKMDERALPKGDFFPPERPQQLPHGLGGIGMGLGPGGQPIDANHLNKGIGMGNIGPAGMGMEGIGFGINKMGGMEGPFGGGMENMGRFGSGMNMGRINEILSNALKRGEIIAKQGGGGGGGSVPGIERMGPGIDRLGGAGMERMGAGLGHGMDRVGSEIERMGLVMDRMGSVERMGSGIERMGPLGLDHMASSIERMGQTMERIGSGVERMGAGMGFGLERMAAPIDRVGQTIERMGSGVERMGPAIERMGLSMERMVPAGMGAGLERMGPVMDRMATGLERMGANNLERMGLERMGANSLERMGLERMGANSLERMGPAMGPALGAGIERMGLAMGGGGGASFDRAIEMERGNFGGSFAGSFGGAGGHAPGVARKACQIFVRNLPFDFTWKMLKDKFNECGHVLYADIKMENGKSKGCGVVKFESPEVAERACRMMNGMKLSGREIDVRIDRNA
# Chain of UniProt P12081 (P12081 whole entry, looked up): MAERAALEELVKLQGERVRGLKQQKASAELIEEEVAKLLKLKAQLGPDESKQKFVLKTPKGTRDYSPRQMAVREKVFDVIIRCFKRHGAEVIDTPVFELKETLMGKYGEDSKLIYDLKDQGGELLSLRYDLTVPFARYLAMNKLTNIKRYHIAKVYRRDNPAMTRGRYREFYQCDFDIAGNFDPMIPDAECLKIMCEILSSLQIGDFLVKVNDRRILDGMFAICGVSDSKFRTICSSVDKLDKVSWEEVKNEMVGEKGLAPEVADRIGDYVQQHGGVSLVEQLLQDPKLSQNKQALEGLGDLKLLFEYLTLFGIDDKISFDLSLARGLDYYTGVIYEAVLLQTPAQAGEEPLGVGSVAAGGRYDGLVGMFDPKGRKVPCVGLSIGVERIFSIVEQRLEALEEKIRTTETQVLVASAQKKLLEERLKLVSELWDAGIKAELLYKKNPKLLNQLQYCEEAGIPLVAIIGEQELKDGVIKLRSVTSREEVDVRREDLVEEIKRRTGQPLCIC
# Chain of UniProt P52789 (P52789 whole entry, looked up): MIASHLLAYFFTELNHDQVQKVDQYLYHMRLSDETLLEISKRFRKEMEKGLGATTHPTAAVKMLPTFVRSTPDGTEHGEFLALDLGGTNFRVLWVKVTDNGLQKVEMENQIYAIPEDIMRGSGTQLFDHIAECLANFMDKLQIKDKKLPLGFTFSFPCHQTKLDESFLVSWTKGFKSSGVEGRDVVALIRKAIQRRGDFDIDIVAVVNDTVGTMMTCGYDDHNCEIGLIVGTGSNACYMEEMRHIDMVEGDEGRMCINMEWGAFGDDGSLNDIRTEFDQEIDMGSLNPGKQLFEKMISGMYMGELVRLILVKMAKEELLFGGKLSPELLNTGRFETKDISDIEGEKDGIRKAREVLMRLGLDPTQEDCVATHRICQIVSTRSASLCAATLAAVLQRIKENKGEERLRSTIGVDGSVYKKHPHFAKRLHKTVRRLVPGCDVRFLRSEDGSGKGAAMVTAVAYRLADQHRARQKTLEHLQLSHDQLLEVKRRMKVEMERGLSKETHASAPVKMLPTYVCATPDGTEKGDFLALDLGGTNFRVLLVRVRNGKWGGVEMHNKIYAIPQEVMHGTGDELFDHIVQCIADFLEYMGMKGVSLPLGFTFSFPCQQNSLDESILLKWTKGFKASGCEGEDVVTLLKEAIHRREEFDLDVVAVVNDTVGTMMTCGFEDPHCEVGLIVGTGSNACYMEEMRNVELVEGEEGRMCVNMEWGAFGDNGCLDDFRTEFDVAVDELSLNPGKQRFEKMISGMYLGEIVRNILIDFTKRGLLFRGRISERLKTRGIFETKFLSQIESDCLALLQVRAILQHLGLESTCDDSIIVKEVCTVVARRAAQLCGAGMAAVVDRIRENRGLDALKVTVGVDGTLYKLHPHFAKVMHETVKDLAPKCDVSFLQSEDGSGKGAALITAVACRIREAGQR
# Chain of UniProt P04899 (P04899 whole entry, looked up): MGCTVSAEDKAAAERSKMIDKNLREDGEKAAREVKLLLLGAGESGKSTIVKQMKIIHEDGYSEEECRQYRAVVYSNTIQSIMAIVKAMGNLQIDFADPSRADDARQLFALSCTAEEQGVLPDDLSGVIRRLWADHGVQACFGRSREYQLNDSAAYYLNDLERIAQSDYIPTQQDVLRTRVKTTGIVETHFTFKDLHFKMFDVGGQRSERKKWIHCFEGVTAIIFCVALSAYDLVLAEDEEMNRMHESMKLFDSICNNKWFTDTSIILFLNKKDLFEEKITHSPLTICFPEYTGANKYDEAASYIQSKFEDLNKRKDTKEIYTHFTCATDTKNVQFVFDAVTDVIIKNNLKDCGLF
# Chain of UniProt Q10472 (Q10472 whole entry, looked up): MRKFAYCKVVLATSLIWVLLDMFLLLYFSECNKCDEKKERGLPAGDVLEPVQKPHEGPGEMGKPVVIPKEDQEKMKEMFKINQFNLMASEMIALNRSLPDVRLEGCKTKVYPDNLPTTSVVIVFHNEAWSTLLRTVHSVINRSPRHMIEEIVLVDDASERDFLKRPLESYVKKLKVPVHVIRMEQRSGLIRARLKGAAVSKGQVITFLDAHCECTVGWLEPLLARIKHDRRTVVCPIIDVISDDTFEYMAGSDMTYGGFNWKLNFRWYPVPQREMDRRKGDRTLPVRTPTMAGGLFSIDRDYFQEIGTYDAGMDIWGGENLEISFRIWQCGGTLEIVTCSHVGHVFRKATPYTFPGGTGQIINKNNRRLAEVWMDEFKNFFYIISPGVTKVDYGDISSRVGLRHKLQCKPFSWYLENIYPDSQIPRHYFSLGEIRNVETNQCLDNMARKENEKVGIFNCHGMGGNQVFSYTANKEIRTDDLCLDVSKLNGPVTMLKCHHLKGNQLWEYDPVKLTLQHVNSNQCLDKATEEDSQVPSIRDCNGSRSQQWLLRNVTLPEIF
Target,probe-labelled cysteine peptide fold change (10 µM),probe-labelled cysteine peptide fold change (50 µM)
GTPBP1_O00178_515_YQAMVHCGSIR (UniProt O00178),-0.0472,0.0726
GCLC_P48506_295_GYVSDIDCR (UniProt P48506),0.0316,0.199
HNRNPM_P52272_676_DKFNECGHVLYADIK (UniProt P52272),-0.633,-0.474
GNAI2_P04899_287_ITHSPLTICFPEYTGANKYDEAASYIQSK (UniProt P04899),-0.134,-0.103
GALNT1_Q10472_482_TDDLCLDVSK (UniProt Q10472),0.0604,0.00641
HK2_P52789_133_GSGTQLFDHIAECLANFMDK (UniProt P52789),0.165,-0.083
HADHA_P40939_349_ALMGLYHGQVLCKK (UniProt P40939),-0.452,-0.365
GPATCH8_Q9UKJ3_795_HKGELPPSSCQR (UniProt Q9UKJ3),-0.186,-0.0452
GTF3C3_Q9Y5Q9_810_GPCQESFYNLGR (UniProt Q9Y5Q9),0.136,0.284
GART_P22102_941_GSNAHEQALETGVTVTGCTVHFVAEDVDAGQIILQEAVPVKR (UniProt P22102),-0.0918,0.156
HARS_P12081_379_KVPCVGLSIGVER (UniProt P12081),-0.0416,-0.0375
GEMIN4_P57678_210_LRSDPDACPTMPLLAMLLR (UniProt P57678),-0.252,-0.0506
HPCAL1_P37235_185_LLQCDPSSASQF<|>HPCA_P84074_185_LLQCDPSSASQF (UniProt P84074+P37235),0.00885,-0.0604
